Data published in PubChem BioAssay (NCI).
Compounds without any hit were thinned out: in the full panel of roughly 79,000, 15% have a hit. A number with no mark means an inactive call. Active and inactive are the calls of the source. No stated cut-off is given here; in the data, active means growth inhibition above about 70%; inactive means the rest.

Experiments:
[1] = NCI Yeast Anticancer Drug Screen. Data for the rad50 strain (AID 155);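 further: 0% = growth of vehicle-only cultures of the same strain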; conditions: S. cerevisiae rad50 strain growth inhibition, hits give high values
Method in brief: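 Compounds were tested on a yeast strain with an engineered DNA damage repair alteration; the reported value is growth inhibition normalised to vehicle treatment.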

[2] = NCI Yeast Anticancer Drug Screen. Data for the mec2-1 strain (AID 157); conditions: S. cerevisiae mec2-1 strain, hits give high values
Method in brief: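 Cells of the genetically defined mec2-1 yeast strain are incubated with test compound. Inhibition of growth is calculated against vehicle-treated controls.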

[3] = NCI Yeast Anticancer Drug Screen. Data for the sgs1 mgt1 strain (AID 161);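 further: 0% = growth of cultures given vehicle only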; conditions: S. cerevisiae sgs1 mgt1 strain, hits give high values
Method in brief: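 Test agents were incubated with a DNA-repair-mutant yeast strain. Growth was then read and compared against vehicle-treated controls.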

[4] = NCI Yeast Anticancer Drug Screen. Data for the cln2 rad14 strain (AID 165);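 further: 0% = growth equal to vehicle treated cultures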; conditions: S. cerevisiae cln2 rad14 strain, hits give high values
Method in brief: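 The screen exposed genetically defined yeast (cln2 rad14) to test compounds and scored growth inhibition relative to vehicle-treated controls.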

[5] = NCI Yeast Anticancer Drug Screen. Data for the bub3 strain (AID 167); conditions: S. cerevisiae bub3 mutant strain, hits give high values
Method in brief: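 Growth of a checkpoint-deficient yeast mutant is measured after compound exposure. Values represent inhibition relative to vehicle.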

[6] = NCI Yeast Anticancer Drug Screen. Data for the mlh1 rad18 strain (AID 175); conditions: S. cerevisiae mlh1 rad18 strain growth inhibition, hits give high values
Method in brief: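 Compound-treated yeast growth, normalised to vehicle controls. Strain bears defined DNA repair mutations.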

[7] = at 5.0 µM (retest, dose inferred, filed as 0.5)
[8] = at 50.0 µM (retest, dose inferred, filed as 5.0)

Structure (SMILES)	growth inhibition [1, 7]	growth inhibition [1, 8]	growth inhibition ([1]; at 50.0 µM)	growth inhibition [2, 7]	growth inhibition [2, 8]	growth inhibition ([2]; at 50.0 µM)	growth inhibition [3, 7]	growth inhibition [3, 8]	growth inhibition ([3]; at 50.0 µM)	growth inhibition [4, 7]	growth inhibition [4, 8]	growth inhibition ([4]; at 50.0 µM)	growth inhibition [5, 7]	growth inhibition [5, 8]	growth inhibition ([5]; at 50.0 µM)	growth inhibition [6, 7]	growth inhibition [6, 8]	growth inhibition ([6]; at 50.0 µM)
Nc1ccccc1SC(/C=C/NNC1=NC(c2ccccc2)C(c2ccccc2)=NN1)c1ccccc1 (configuration not stated)	43%	43%	93% (active)	7%	7%	93% (active)	19%	19%	91.5% (active)	29%	29%	91.7% (active)	30%	30%	93.3% (active)	11%	11%	91.8% (active)
COc1ccc(Oc2ccc(C(=O)C(CN(C)C)CN(C)C)cc2)cc1	-4%	96% (active)	84% (active)	-13%	97% (active)	87.8% (active)	11%	98% (active)	85.8% (active)	-2%	95% (active)	87.8% (active)	-3%	96% (active)	85.6% (active)	0%	96% (active)	86.5% (active)
O=[N+]([O-])c1ccc(-c2ccc(-c3csc(Nc4ccccc4)n3)o2)cc1	42%	96% (active)	93.2% (active)	96% (active)	98% (active)	93.4% (active)	44%	97% (active)	92.6% (active)	63%	97% (active)	90.8% (active)	97% (active)	98% (active)	93% (active)	98% (active)	97% (active)	90.5% (active)
COc1cccc2c1C(=O)c1c(O)c3c(c(O)c1C2=O)C[C@@](O)(C(C)=O)C[C@@H]3OC1CC([N+]([O-])(Cc2ccccc2)Cc2ccccc2)C(O)C(C)O1 (some centres not stated)	79% (active)	95% (active)	75.6% (active)	30%	87% (active)	23.9%	48%	88% (active)	19.2%	23%	70% (active)	22.2%	32%	81% (active)	31.7%	70% (active)	92% (active)	10.8%
CC(=O)c1c(O)ccc2nc3ccccc3nc12	11%	87% (active)	94% (active)	20%	92% (active)	91.5% (active)	14%	89% (active)	82.6% (active)	12%	86% (active)	82.8% (active)	22%	85% (active)	92% (active)	39%	91% (active)	94.5% (active)
C1CCC(C2=NC3CCCCC3SC2)CC1 (configuration not stated)	5%	98% (active)	92.2% (active)	-16%	99% (active)	93.5% (active)	5%	86% (active)	93.9% (active)	10%	96% (active)	90.1% (active)	6%	98% (active)	92.1% (active)	-20%	98% (active)	91.2% (active)
Nc1ncnc2c1ncn2C1OCC(OCc2ccccc2)C(OCc2ccccc2)C1OCc1ccccc1 (configuration not stated)	9%	99% (active)	98.3% (active)	-25%	100% (active)	96% (active)	13%	98% (active)	99.2% (active)	6%	98% (active)	96.8% (active)	13%	99% (active)	97.5% (active)	-4%	99% (active)	98.1% (active)
COc1ccc(CCNC(=S)/N=C\C(C(=O)c2ccccc2)=C(\O)c2ccccc2)cc1OC	1%	95% (active)	99% (active)	0%	93% (active)	98.8% (active)	-2%	75% (active)	99% (active)	-25%	98% (active)	97.8% (active)	0%	99% (active)	98.8% (active)	3%	97% (active)	98.6% (active)
O=C1CSC(c2ccc(Cl)cc2)N1c1ccc(-c2ccc(-n3c(-c4ccccc4)nc4ccccc4c3=O)cc2)cc1 (configuration not stated)	-6%	84% (active)	69.4%	2%	63%	47.2%	9%	65%	84.2% (active)	-11%	50%	26.9%	-4%	95% (active)	84.8% (active)	-10%	94% (active)	87.5% (active)
